Only a selection was taken, and hits are over-represented in it overall.
ST2 IL33 inh = IL1RL1 inhibition | AlphaLISA ST2-Fc/biotin-IL-33 interaction, 1 h | inhibition, % for hits at 17 µM | 78,000 tested, 2.3% active | AID 1259354; in the data active means inhibition above about 30%
Target sequence (Q01638 whole entry, looked up): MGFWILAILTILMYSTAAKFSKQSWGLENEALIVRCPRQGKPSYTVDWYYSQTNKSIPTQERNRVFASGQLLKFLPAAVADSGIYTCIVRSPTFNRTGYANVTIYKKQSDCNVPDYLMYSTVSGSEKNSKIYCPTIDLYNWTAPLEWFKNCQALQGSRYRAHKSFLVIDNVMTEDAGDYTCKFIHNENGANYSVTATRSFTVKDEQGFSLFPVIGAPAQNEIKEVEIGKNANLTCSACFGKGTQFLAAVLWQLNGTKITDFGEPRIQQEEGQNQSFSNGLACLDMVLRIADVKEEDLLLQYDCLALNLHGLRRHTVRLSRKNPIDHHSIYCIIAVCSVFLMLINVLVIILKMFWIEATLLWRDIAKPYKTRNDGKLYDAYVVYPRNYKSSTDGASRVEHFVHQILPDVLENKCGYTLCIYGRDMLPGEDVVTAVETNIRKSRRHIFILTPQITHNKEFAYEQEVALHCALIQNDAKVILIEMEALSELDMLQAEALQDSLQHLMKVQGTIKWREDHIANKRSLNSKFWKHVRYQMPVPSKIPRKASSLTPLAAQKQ
An asterisk follows results filed as active; i = inactive.

SMILES	ST2 IL33 inh
O=[N+]([O-])c1ccc(N2CCN(c3ccccc3)CC2)c2ncccc12	32%*
O=C1c2ccc(Oc3cccc([N+](=O)[O-])c3)cc2C(=O)N1c1c[nH]c(=O)[nH]c1=O	31%*
Cc1ccc(C2=N/C(=C\c3cccnc3)C(=O)O2)cc1[N+](=O)[O-]	i
CC(C)(C)CC(=O)Nc1ccc(Nc2ccccc2)cc1	33%*
CC(=O)c1ccc2c3c(cccc13)C(=O)N(c1ccccc1)C2=O	i
CCOC(=O)c1c(NC(=O)C2CCCC2)sc(C(C)=O)c1C	i
CC(C)Nc1ccc(-c2cc(N)nc3[nH]ccc23)nn1	i
NC1=NC(=O)C(CC(=O)Nc2ccc(Oc3ccc(Cl)cc3)cc2)S1 (stereo not given)	i
O[C@@H]1C[C@@H](c2nc(-c3cccnc3)no2)N(Cc2ccccc2)C1	i
CC(C)Oc1ccc(C(=O)Nc2cccc(-c3nc4ncccc4o3)c2)cc1	i
O=C(c1ccc(NCc2cccnc2)nc1)N1CCCC(c2ccccc2)CC1 (stereo not given)	i
CCOC(=O)c1sc2ncn(CC(=O)NCCCOC)c(=O)c2c1C	i
C=CCNc1nc(-c2ccc(Cl)cc2)nc2ccccc12	i
O=[N+]([O-])c1nn(-c2ccccc2)[n+]([O-])c1N1CCCCCC1	i
Cc1ccc(F)c(-c2ncccc2NC(=O)C(C)C)c1	i
CCCCC(=O)N1c2ccccc2NC2=C(C(=O)CC(C)(C)C2)C1c1ccc2c(c1)OCO2 (stereo not given)	i
O=C1CSC(c2ccc(Cl)cc2)Nc2cccc3cccc1c23 (stereo not given)	i
Cc1c(N=Cc2ccc(Cl)o2)c(=O)n(-c2ccccc2)n1C	i
CC(C)N(CC1CC1)C(=O)c1ccccc1N1CCC(=O)NC1=O	i
O=C1S/C(=C/c2ccccc2)C(=O)N1CNc1cccc(F)c1	i
CCOC(=O)c1ccc(Nc2ncnc3nc[nH]c23)cc1	30%*
CCNC(=O)c1c(NC(=O)c2ccccc2Cl)sc2c1CCCC2	i
O=C1OC(c2ccc(-c3ccccc3)cc2)=N/C1=C\c1ccccc1	i
O=C(NC1CCCCC1)O[C@@H]1CO[C@H]2[C@@H]1OC[C@@H]2n1nnnc1-c1ccccc1	39%*
COc1ccc(C2CC(C(F)(F)F)n3nc(C(=O)N4CCOCC4)c(Cl)c3N2)cc1OC (stereo not given)	i
SMILES	ST2 IL33 inh
COc1cc2c(C(=O)NCCCN3CCCCCC3)cn(C)c(=O)c2cc1OC	i
COc1ccc(N2C(=O)C(N3C(=O)c4ccc([N+](=O)[O-])cc4C3=O)C2c2ccc(F)cc2)cc1 (stereo not given)	i
COc1ccccc1/C=c1\sc2nnc(-c3ccc(C)cc3)n2c1=O	i
Cc1cc(C=O)c(C)n1-c1ccc(C(=O)O)c(Cl)c1	i
CC1CCc2c(sc(NC(=O)c3cc(=O)c4ccccc4o3)c2C#N)C1 (stereo not given)	i
CCOc1ccc(NCC(=O)c2ccc(Br)cc2)cc1	i
COc1ccccc1C(=O)N1CCN=C1SCc1ccc(Br)cc1	i
Cc1cccc(/C=C2\N=C(c3ccccc3[N+](=O)[O-])OC2=O)c1	i
Clc1ccc(-n2ncc3c(NCCc4ccccc4)ncnc32)cc1	i
O=c1[nH]c(=O)c2nc3c(ccc4nsnc43)nc2[nH]1	i
COc1cccc(Nc2nc3ccccc3nc2NS(=O)(=O)c2ccc(NC(C)=O)cc2)c1	37%*
c1ccc(OCCCn2ccnc2)cc1	i
O=C(Nc1ccc(Cc2ccncc2)cc1)c1ccc([N+](=O)[O-])cc1Cl	i
CC(=O)c1ccc(NC2=C(N3CCCCC3)C(=O)c3ccccc3C2=O)cc1	59%*
CCOc1ccc(-c2nc3s/c(=C\c4ccc(OC)cc4OC)c(=O)n3n2)cc1	i
O=C(NCc1ccc(Cl)cc1)C(=O)Nc1ccc([N+](=O)[O-])cc1	i
COc1ccccc1N=c1sc(C2=c3ccccc3=NC2=O)c(O)n1-c1ccccc1OC	36%*
CC(O)=Cc1nc2ccccc2nc1C=C(C)O	38%*
CCc1csc(CNC(=O)c2ccc(N3CCCC(OC)C3)nc2)n1 (stereo not given)	i
O=C(O)COc1ccc(NC(=O)C2CCCCC2)cc1	i
OCCNc1nc(Nc2ccccc2)nc(N2CCCCC2)n1	i
Cc1ccc(NC(=O)C2CCCCC2)cc1OCc1cc(=O)n2cccc(C)c2n1	i
CC1CCCN(Cc2cccc([N+](=O)[O-])c2)C1 (stereo not given)	i
C=CCn1c(SCC(=O)N2CCOCC2)nc2sc(-c3ccccc3)cc2c1=O	i
COc1ccc(CC(=O)Nc2ccc(I)cc2)cc1	i
SMILES	ST2 IL33 inh
O=C(NCc1c(F)cc(F)cc1F)c1ccc2c(c1)N(Cc1ccccc1)C(=O)CS2	i
Cc1ccc(Nc2nc3c(c(=O)n(C)c(=O)n3C)n2C)cc1C	i
Cc1cc(C=C2C(=O)N(C)C(=O)N(C)C2=O)c(C)n1-c1ccc(Cl)c(Cl)c1	i
CCCCOc1ccc(C(=O)N2CCN=C2SCc2cccnc2)cc1	i
CCOC(=O)c1ccc2[nH]cc(C(=O)c3ccc(C)cc3)c(=O)c2c1	i
CCN1CCc2c(sc(NC(=O)c3ccc(Cl)cc3)c2C(=O)OC)C1	89%*
Cc1cc(N(C)C)nc(N2CCN(S(=O)(=O)c3ccc(F)cc3)CC2)n1	i
CN(Cc1cc2c(cc1Cl)OCO2)CC1CCCCO1 (stereo not given)	i
O=C1C(Nc2ccccc2)=CC(=NS(=O)(=O)c2cccs2)c2ccccc21	86%*
O=C(CC[C@@H]1CNC(=O)[C@@H]2C[C@H](NC(=O)Nc3cccc(Cl)c3)CN12)Nc1ccccc1	i
CC(=O)c1ccc(N2CN=c3s/c(=C\c4cccnc4)c(=O)n3C2)cc1	i
C=CCSC1=C(C#N)C(C)(C)C(C#N)C(=O)N1 (stereo not given)	i
O=c1cc(-c2ccc(O)cc2)oc2c(C3OCC(O)C(O)C3O)c(O)c(C3OC(CO)C(O)C(O)C3O)c(O)c12 (stereo not given)	i
O=C(NC[C@H]1O[C@@H](CO)[C@@H](O)[C@H]1N1CCN(c2ccccc2)CC1)c1cccc(F)c1	92%*
CN(C)CCOc1ccccc1CN1CCC2(CCOCC2)CC1	i
Cc1ccc(/C=C(\C#N)c2nc(-c3ccc([N+](=O)[O-])cc3)cs2)cc1	i
COc1ccc(OC)c(NC(=O)C2Cc3ccccc3CN2S(C)(=O)=O)c1 (stereo not given)	i
Cc1c(NC(=O)C(c2ccccc2)c2ccccc2)cccc1[N+](=O)[O-]	44%*
O=C(Nc1ccc(Br)cc1)C1CCN(S(=O)(=O)c2cccs2)CC1	i
O=C(O)C1CC=CCC1C(=O)Nc1ccccc1 (stereo not given)	i
COc1cc(C(=O)Nc2nc(-c3ccc4c(c3)OCO4)cs2)cc(OC)c1OC	i
O=[N+]([O-])c1ccc(CSc2ncn[nH]2)cc1	i
O=C(c1cc([N+](=O)[O-])ccc1Cl)n1nnc2ccccc21	i
COc1cc(OC)c(C2SCCN2S(=O)(=O)c2cccc(C)c2)cc1OC (stereo not given)	i
CCCOc1ccc(C2C(C(=O)OC(C)C)=C(C)NC3=C2C(=O)C(C(=O)OC)C(C)C3)cc1 (stereo not given)	i
CCSC1=N/C(=C\c2c(OC)cc(OC)cc2OC)C(=O)S1	38%*
O=C(C1CC1)N1CCc2cc(Br)cc(S(=O)(=O)Nc3cccc(Cl)c3)c21	i
Cc1ccc2[nH]nc(C(=O)NCC3CCCN(S(C)(=O)=O)C3)c2c1 (stereo not given)	i

Bioassay records: PubChem, Paczesny and Yang Labs, IUPUI and University of Michigan
